25 molecules from PubChem BioAssay (Tox21) can be followed below.

Results filed as inconclusive are left out. Calls of active or inactive are those of the source. Unless noted, the call rests on the fitted dose curve; in most records, active means well fitted curve in the direction sought with a large enough effect in the repeat runs; inconclusive means weak or mixed curves; inactive means no such curve, though single readings can be large; an effect the other way counts as inactive or inconclusive.
On the % scale 0 is the no-effect control and ±100 the full control effect.

Sequence of Androgen receptor (Homo sapiens) (P10275 whole entry, looked up): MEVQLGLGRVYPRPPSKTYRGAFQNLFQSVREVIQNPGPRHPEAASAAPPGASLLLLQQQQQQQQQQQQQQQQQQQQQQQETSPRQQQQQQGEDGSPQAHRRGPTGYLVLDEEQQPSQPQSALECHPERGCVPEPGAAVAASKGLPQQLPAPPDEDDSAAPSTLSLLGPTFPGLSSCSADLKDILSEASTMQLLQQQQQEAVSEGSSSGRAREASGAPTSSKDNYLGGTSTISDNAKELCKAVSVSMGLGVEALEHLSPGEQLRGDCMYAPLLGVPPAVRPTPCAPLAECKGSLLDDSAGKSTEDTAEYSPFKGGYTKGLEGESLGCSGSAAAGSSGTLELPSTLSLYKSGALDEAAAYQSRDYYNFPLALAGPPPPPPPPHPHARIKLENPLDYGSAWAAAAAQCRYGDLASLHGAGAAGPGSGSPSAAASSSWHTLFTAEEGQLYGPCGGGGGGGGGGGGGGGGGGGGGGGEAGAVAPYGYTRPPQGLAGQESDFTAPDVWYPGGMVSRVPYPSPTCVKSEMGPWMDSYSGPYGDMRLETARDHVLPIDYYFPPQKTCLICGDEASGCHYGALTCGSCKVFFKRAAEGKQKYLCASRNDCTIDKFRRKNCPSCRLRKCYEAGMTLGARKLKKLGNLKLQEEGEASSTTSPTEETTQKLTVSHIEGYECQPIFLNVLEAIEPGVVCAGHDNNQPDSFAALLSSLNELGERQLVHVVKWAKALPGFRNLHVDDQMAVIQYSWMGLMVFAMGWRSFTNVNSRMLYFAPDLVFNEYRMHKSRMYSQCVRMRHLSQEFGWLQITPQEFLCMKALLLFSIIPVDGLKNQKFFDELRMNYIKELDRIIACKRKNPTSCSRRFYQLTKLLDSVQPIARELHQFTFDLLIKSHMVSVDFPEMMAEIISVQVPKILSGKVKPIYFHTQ

One assay addresses Androgen receptor (Homo sapiens) (UniProt P10275). The assay can be described thus: qHTS assay to identify small molecule agonists of the androgen receptor (AR) signaling pathway (AID 743036; active means well fitted activation curve with a large enough effect in the signal ratio in the repeat runs, with a control signal flat, not every such curve was filed as active; the % refers to the signal ratio). Conditions: HEK293 AR-UAS-bla GripTite, beta-lactamase FRET ratio, 16 h; series mostly up to 62.4 µM; activation: at the top concentration. In a few lines: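 AR-bla HEK293 cells, 2,000/well; 4 h preincubation 37C/5% CO2; compound (DMSO) 16 h at 37C; LiveBLAzer B/G FRET substrate 2 h RT; fluorescence intensity read-out.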
In the case of `CCOc1cc(C(C)(C)C)ccc1C1COC(c2c(F)cccc2F)=N1` (stereo unspecified), the “activation” value was 2.74% (inactive). `Nc1ccccc1C(=O)Oc1ccc2ccccc2c1`: the “activation” value is -9.04% (inactive).

As to `CCC(C)(C)C(=O)OC1=C(c2ccc(Cl)cc2Cl)C(=O)OC12CCCCC2`, the “activation” value was 15.4% (inactive). As for `O=c1oc2ccccc2c(O)c1Cc1c(O)c2ccccc2oc1=O`, the “activation” value is -1.93% [at 29.2 µM] (inactive).

Another assay shares this target. The assay can be described thus: qHTS assay to identify small molecule agonists of the androgen receptor (AR) signaling pathway using the MDA cell line (AID 743040; further: nearly all actives have a fitted effect of over 20% in size). Conditions: MDA-kb2 AR-luc cells, MMTV luciferase, 16 h; series mostly up to 70.3 µM; activity change: at the top concentration. In a few lines: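 Testing was done with the MDA-kb2 AR-luc line, a human breast carcinoma stably transfected with MMTV-luciferase containing AR and GR response elements. Cells were exposed 16 h at 37C before ONE-Glo luminescence detection.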
On to `CCOc1cc(C(C)(C)C)ccc1C1COC(c2c(F)cccc2F)=N1` (stereo unspecified), for which the “activity change” value was -10.1% (inactive). Still for that read-out and setting: the figure for `Oc1cc(Cl)c(Cl)c(Cl)c1` is -1.82% (inactive); for `Oc1c(Cl)c(Cl)cc(Cl)c1Cl` it is -7.34% [at 95 µM, hits give high values] (inactive). On the same count and under the same terms, the figure for `[CH3][Hg][Cl]` is -9.88% (inactive). On the same count and under the same terms, the figure for `Cc1ccc(OP(=O)(Oc2ccccc2)Oc2ccccc2)cc1` is -0.566% [at 95 µM, hits give high values] (inactive); for `S=C=Nc1cccc2ccccc12` it is -6.52% (inactive); for `CC(C)N1C(=O)N(c2ccccc2)CSC1=NC(C)(C)C` it is -10.3% (inactive). For `CCC(C)(C)C(=O)OC1=C(c2ccc(Cl)cc2Cl)C(=O)OC12CCCCC2`, the “activity change” value is -2.4% (inactive).

For `COP(=S)(OC)Oc1cc(Cl)c(Br)cc1Cl`, the “activity change” value is -4.97% (inactive). On to `O=c1oc2ccccc2c(O)c1Cc1c(O)c2ccccc2oc1=O`, for which the “activity change” value was 7.29% [at 32.5 µM, hits give high values] (inactive).

Turning to `COP(=O)(OC)SCn1c(=O)oc2cc(Cl)cnc21`, the “activity change” value was 0.175% (inactive).

Tested on in the next assay: not listed separately
The assay can be described thus: qHTS assay to identify small molecule antagonists of the androgen receptor (AR) signaling pathway using the MDA cell line - cell viability counter screen (AID 743041; further: nearly all actives have a fitted effect of over 45% in size). The following applies: MDA-kb2 viability, CellTiter-Fluor, 16 h, cells co-treated with R1881 androgen agonist; series mostly up to 70.3 µM; viability change, negative = cytotoxic: at the top concentration. In a few lines:
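Compound exposure lasted 16 h at 37C in MDA-kb2 AR-luc cells stimulated with R1881. Protease-based CellTiter-Fluor reagent was applied for the final 30 min and fluorescence measured.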
On to `Cc1cc(C(F)(C(F)(F)F)C(F)(F)F)ccc1NC(=O)c1cccc(I)c1C(=O)NC(C)(C)CS(C)(=O)=O`, for which the “viability change, negative = cytotoxic” value was 19.1% (inactive).

Regarding `CCOc1cc(C(C)(C)C)ccc1C1COC(c2c(F)cccc2F)=N1` (stereo unspecified), the “viability change, negative = cytotoxic” value was -0.827% (inactive).

Turning to `Nc1ccccc1C(=O)Oc1ccc2ccccc2c1`, the “viability change, negative = cytotoxic” value was -0.134% (inactive). The same measure, in the same setting: the figure for `Oc1cc(Cl)c(Cl)c(Cl)c1` is -6.06% (inactive); for `O=C(O)COc1nc(Cl)c(Cl)cc1Cl` it is 9.96% [at 95 µM] (inactive). The same measure, in the same setting: the figure for `O=C(CBr)c1ccc(O)cc1` is -3.11% (inactive); for `[CH3][Hg][Cl]` it is -13.7% (inactive); for `ClC1=C(Cl)[C@]2(Cl)[C@H]3[C@H]([C@H]4C=C[C@H]3C4)[C@@]1(Cl)C2(Cl)Cl` it is 7.57% (inactive). Consider `S=C=Nc1cccc2ccccc12`, for which the “viability change, negative = cytotoxic” value was -8.57% (inactive). Still for that read-out and setting: the figure for `Nc1ccccc1C(=O)OC/C=C/c1ccccc1` is -0.904% (inactive). For the molecule `Clc1ccc(C(c2ccccc2Cl)C(Cl)(Cl)Cl)cc1` (stereo unspecified), the Potency entry is “inactive”. Consider `[Cd+2].[Cl-].[Cl-]`, for which the Potency entry was “inactive”. Regarding `CCOC(=O)OC1=C(c2cc(C)ccc2C)C(=O)NC12CCC(OC)CC2` (stereo unspecified), the “viability change, negative = cytotoxic” value is -5.33% (inactive). On the same count and under the same terms, the figure for `c1ccc(OCC2CO2)cc1` (stereo unspecified) is -1.77% [at 95 µM] (inactive). Same read-out and setting: the figure for `CC(C)N1C(=O)N(c2ccccc2)CSC1=NC(C)(C)C` is -9.16% (inactive); for `CN(C)C1CSSSC1` it is 4.67% (inactive); for `COP(=S)(OC)Oc1cc(Cl)c(Br)cc1Cl` it is -3.7% (inactive). On the same count and under the same terms, the figure for `O=C(CCCN1CCC2(CC1)C(=O)NCN2c1ccccc1)c1ccc(F)cc1` is 0.309% (inactive); for `C1CCC2CCCCC2C1` (stereo unspecified) it is -0.888% [at 95 µM] (inactive); for `Fc1cccc(Cl)c1CCl` it is 21.2% (inactive). As for `COP(=O)(OC)SCn1c(=O)oc2cc(Cl)cnc21`, the “viability change, negative = cytotoxic” value was -17.6% (inactive).
